Results on 12 compounds are retold here after ChEMBL document CHEMBL1961873, “Compounds: GSK PKIS; Assays: Nanosyn kinase panel” (2012).

Experiment [1] deals with T1, 3-phosphoinositide-dependent protein kinase 1 (Homo sapiens) (UniProt O15530).
T1 sequence (whole entry): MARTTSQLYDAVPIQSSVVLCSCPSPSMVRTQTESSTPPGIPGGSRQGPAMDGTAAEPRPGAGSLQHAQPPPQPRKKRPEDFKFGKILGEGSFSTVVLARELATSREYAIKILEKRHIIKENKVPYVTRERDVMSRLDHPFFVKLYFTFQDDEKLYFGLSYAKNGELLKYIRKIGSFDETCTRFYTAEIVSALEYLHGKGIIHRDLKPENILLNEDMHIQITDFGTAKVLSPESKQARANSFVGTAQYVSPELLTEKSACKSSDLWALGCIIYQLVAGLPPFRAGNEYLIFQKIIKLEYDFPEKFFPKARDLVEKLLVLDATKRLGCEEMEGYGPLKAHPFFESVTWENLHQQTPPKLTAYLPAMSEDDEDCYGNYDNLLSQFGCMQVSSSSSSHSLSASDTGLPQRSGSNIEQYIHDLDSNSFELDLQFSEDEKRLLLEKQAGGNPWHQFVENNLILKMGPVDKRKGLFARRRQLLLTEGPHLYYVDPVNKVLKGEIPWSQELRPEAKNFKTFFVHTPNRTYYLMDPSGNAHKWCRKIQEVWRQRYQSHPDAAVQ
Particulars: at 0.1 µM.

In experiment [2] the target is cAMP-dependent protein kinase catalytic subunit alpha (Homo sapiens) (UniProt P17612). Particulars: at 0.1 µM.
For experiment [3] the target is unchanged. Particulars: at 1 µM.
The target in experiment [4] is Protein kinase C alpha type (Homo sapiens) (UniProt P17252). Particulars: at 0.1 µM.
For experiment [5] the target is unchanged. Particulars: at 1 µM.
The target in experiment [6] is Protein kinase C beta type (Homo sapiens) (UniProt P05771). Particulars: at 0.1 µM.
Sequence of Protein kinase C beta type (Homo sapiens) (P05771 2-671 limits assumed): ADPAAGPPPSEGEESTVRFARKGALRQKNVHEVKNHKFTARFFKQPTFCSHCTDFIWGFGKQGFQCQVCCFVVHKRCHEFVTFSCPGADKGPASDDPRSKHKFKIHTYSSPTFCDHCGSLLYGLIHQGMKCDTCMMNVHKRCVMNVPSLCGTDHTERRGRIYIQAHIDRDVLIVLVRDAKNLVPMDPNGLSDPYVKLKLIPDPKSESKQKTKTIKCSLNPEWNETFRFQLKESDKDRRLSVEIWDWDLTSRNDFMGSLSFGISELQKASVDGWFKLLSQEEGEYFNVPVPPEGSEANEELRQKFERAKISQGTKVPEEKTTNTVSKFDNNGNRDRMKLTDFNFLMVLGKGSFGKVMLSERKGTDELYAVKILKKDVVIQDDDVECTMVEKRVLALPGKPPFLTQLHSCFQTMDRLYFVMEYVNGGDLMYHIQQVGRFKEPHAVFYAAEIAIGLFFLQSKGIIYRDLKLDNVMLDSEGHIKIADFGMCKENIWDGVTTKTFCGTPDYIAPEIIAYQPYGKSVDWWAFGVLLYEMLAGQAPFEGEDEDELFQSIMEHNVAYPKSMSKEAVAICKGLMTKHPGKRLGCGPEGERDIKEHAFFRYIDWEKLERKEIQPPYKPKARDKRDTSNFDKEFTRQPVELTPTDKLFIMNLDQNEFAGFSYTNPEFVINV
Experiment [7] shares this target. Particulars: at 1 µM.
Experiment [8] has as its target Protein kinase C eta type (Homo sapiens) (UniProt P24723). To be noted: at 0.1 µM.
Experiment [9] has the same target. Particulars: at 1 µM.
The target of experiment [10] is Protein kinase C gamma type (Homo sapiens) (UniProt P05129). Particulars: at 0.1 µM.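 Note: values are mean percent inhibition of PKC gamma.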

Usually inhibition stands for the relative decrease from the control value, in per cent.

Where “and” joins values, the source holds several entries; their conditions need not be identical. Equal entries are not always repeated.

Sequence of Protein kinase C eta type (Homo sapiens) (P24723 whole entry): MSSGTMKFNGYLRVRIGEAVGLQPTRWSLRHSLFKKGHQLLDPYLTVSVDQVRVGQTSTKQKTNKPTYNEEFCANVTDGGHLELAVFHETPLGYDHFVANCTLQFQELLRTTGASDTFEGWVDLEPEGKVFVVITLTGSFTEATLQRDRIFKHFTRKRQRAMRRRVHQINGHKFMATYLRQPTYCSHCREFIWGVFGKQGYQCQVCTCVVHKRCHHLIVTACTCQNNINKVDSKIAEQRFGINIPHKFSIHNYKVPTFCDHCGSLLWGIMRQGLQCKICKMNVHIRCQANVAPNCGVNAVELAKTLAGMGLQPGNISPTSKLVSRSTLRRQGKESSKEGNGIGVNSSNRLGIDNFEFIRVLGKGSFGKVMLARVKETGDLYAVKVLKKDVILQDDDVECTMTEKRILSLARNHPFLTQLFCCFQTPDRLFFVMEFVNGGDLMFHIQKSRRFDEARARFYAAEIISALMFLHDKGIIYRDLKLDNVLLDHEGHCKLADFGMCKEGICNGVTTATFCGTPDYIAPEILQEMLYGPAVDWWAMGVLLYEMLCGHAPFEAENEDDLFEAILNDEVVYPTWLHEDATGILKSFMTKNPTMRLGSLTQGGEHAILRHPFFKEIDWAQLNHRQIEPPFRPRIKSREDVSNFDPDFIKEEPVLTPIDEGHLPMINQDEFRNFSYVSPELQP

For the compound `COC(=O)Nc1nc2ccc(Oc3ccc(NC(=O)Nc4cc(C(F)(F)F)ccc4F)cc3)cc2s1`, the inhibition in experiment [1] was 0.63%; in experiment [2], 1.2%; in experiment [3], 0.64%; in experiment [4] it was -0.14%; in [5], 9.89%; in [6], 1.64%. The inhibition in [7] is 2.17%; in experiment [8], 2.29%; in experiment [9], 1.44%; in [10], -2.55%.

For the compound `Cc1c2ccc(N(C)c3ccnc(Nc4cccc(S(N)(=O)=O)c4)n3)cc2nn1C`, the inhibition was 1.36% in [1]; -2.27% in [2]; -0.54% in [3]; -2.47% in experiment [4]; -0.96% in experiment [5]; 0.1% in experiment [6]. The inhibition was -0.52% in experiment [7], 4.05% in experiment [8], 1.15% in experiment [9] and 1.65% in [10].

Regarding `CCn1c(-c2nonc2N)nc2cncc(C(=O)NCCNC)c21`, the inhibition was 1.56% in [1]; 42.5% in experiment [2]; 78.2% in experiment [3]; 15.5% in [4]; 58.2% in [5]; 61.1% in experiment [6]. Also, the inhibition in [7] amounted to 74.4%; in experiment [8], 73.9%; in experiment [9], 93.6%; in experiment [10], 6.21%.

Turning to `CN(c1ccc(NC(=O)NCCN2CCOCC2)cc1)c1ccnc(Nc2ccc(CS(C)(=O)=O)cc2)n1`, the inhibition is 0.31% in [1]; 1.27% in [2]; 4.06% in experiment [3]; -0.51% in [4]; -0.33% in experiment [5]; 0.46% in experiment [6]. For the same compound, the inhibition worked out at 1.54% in [7], 4.71% in experiment [8], 5.63% in experiment [9] and 2.51% in experiment [10].

As for `COc1ccccc1-c1cc(/C=C2\C(=O)Nc3ncc(Br)cc32)cc(Br)c1O`, the inhibition in experiment [1] is 2.09%; in [2], 1.83%; in experiment [3] it was 1.05%; in [4], 0.82%; in experiment [5] it was 1.73%; in experiment [6] it was -0.31%. Moreover, the inhibition in experiment [7] is 0.26%; in experiment [8], 2.06%; in experiment [9] it was 1.62%; in experiment [10] it was -0.61%.

On to `c1cnn2ncc(-c3ccnc(NCCCN4CCOCC4)n3)c2c1`, for which the inhibition in experiment [1] was 1.41%; in experiment [2] it was 2.68%; in experiment [3], 5.3%; in [4], 0.87%; in [5], 2.26%; in [6], 2.73%. For the same compound, the inhibition in [7] was 5.57%; in experiment [8], 3.67%; in [9], 2.05%; in experiment [10], 3.52%.

As to `O=C(Nc1n[nH]c2nnc(-c3cccnc3)cc12)C1CC1`, the inhibition in experiment [1] was -0.25%; in experiment [2], -0.44%; in experiment [3], 0.38%; in experiment [4] it was -0.19%; in [5], 2.33%; in experiment [6], -0.7%. For the same compound, the inhibition in experiment [7] is 0.6%; in [8], -1.43%; in experiment [9], 2.91%; in [10], -0.5%.

In the case of `CC1=C(C(=O)Nc2ccc3[nH]nc(C)c3c2)C(c2ccc(C(F)(F)F)cc2)CC(=O)N1` (stereo not given), the inhibition in [1] was 1.14%; in experiment [2] it was 3.3%; in experiment [3] it was 26.6%; in experiment [4] it was 0.72%; in [5], 7.98%; in experiment [6] it was -0.41%. For the same compound, the inhibition in experiment [7] is -0.53%; in [8] it was 3.4%; in [9], 9.11%; in experiment [10], 4.48%.

Turning to `Nc1nccc(-c2c(-c3ccc(F)cc3)ncn2C2CCNCC2)n1`, the inhibition in [1] was -3.23% and 1.39%; in experiment [2], -0.37% and 3.2%; in experiment [3], 20.2% and 30.2%; in experiment [4], 1.33% and 2.68%; in [5], 21.7% and 29%; in experiment [6] it was 1.41% and 3.25%. In addition, the inhibition in experiment [7] is 17.9% and 21.4%; in experiment [8], -2.01% and 0.32%; in experiment [9], 0.29% and 1.78%; in experiment [10], -1.71% and 0.92%.

Take `Nc1ncnc2occ(-c3ccc(NC(=O)Nc4cc(C(F)(F)F)ccc4F)cc3)c12`: the inhibition in experiment [1] was 2.41% and -0.72%; in [2] it was 0.57% and -0.25%; in [3], 1.31% and -1.17%; in experiment [4], 0.16% and -0.04%; in [5] it was 0.52% and -0.37%; in experiment [6], 1.05% and -0.26%. In addition, the inhibition in experiment [7] was 1.13% and 0.29%; in [8], 1.5% and 0.01%; in experiment [9], 1.23% and -2.29%; in [10], -0.11% and -2.32%.

In the case of `NS(=O)(=O)c1cccc(N/C=C2\C(=O)Nc3ccccc32)c1`, the inhibition in experiment [1] was 4.6%; in [2], 2.79%; in experiment [3], 1.62%; in [4], 0.98%; in experiment [5] it was 2.84%; in [6], -0.22%. In addition, the inhibition in experiment [7] was 2.02%; in experiment [8], 1.78%; in [9], 3.72%; in [10], 0.43%.

On to `COc1c(C(N)=O)cc(-c2ccc(Cl)cc2)cc1-c1ccc(S(N)(=O)=O)cc1`, for which the inhibition in experiment [1] was 1.2%; in [2] it was 3.03%; in [3], 4.3%; in experiment [4], 0.59%; in [5] it was 1.5%; in experiment [6] it was 0.62%. Also, the inhibition in [7] was 3.84%; in experiment [8], 1.17%; in experiment [9] it was 5.18%; in experiment [10], 1.45%.
